Laboratory results reported in PubChem BioAssay (EPA / NIEHS).
Calls of active or inactive are those of the source. Rule for the calls: active = hit-call score of the fitted dose curve at least 0.9, where 1 is the maximum; inactive = score below 0.9.

Assays:
[1] = ATG_E_Box_CIS: Attagene CIS-FACTORIAL HepG2 Assay for human Enhancer Box (E-box) (AID 2282936); settings: HepG2 E-box cis-reporter transcription, actives raise or lower the signal
Procedure, shortened: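 First, HepG2 cells receive multiple cis-regulated reporter constructs by transient transfection. Next, chemicals are applied for 24 h. Finally, reporter mRNA is quantified via RT-PCR and capillary electrophoresis, with DMSO as baseline.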

[2] = ATG_M_61_CIS: Attagene CIS-FACTORIAL HepG2 Assay for M61 Transcription Factor (Internal Marker) (AID 2282937); settings: HepG2 Attagene CIS-FACTORIAL M61 internal marker reporter; actives raise or lower the signal
Procedure, shortened: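 Background-control endpoint: HepG2 cells with cis-regulated reporter constructs, 24 h exposure, reporter mRNA detected via fluorescent primer extension and capillary electrophoresis; values from bidirectional fitting with DMSO baseline.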

[3] = ATG_EGR_CIS: Attagene CIS-FACTORIAL HepG2 Assay for human Early Growth Response 1 (EGR1) (AID 2282938); settings: HepG2 Attagene CIS-FACTORIAL EGR reporter mRNA; actives raise or lower the signal
Procedure, shortened: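 Endpoint derived by bidirectional fitting versus DMSO vehicle. Method: cis-promoter reporter units transfected into HepG2, 24 h dosing, RNA isolation, RT-PCR with 6-FAM primer extension and HpaI digestion, then capillary electrophoresis fluorescence detection.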

[4] = ATG_M_19_CIS: Attagene CIS-FACTORIAL HepG2 Assay for M19 Transcription Factor (Internal Marker) (AID 2282939); settings: HepG2 Attagene CIS-FACTORIAL M19 internal marker reporter; actives raise or lower the signal
Procedure, shortened: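 Signals come from fluorescence of labelled reporter-specific PCR fragments resolved by capillary electrophoresis, following 24 h treatment of HepG2 cells transfected with cis-promoter reporter units; activity was fitted in both directions relative to DMSO.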

[5] = ATG_ERE_CIS: Attagene CIS-FACTORIAL HepG2 Assay for Estrogen Response Element (ERE) (AID 2282940); settings: HepG2 ERE cis-reporter, Attagene RNA transcript; actives raise or lower the signal
Procedure, shortened: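 Fluorescence of capillary-separated, FAM-labelled reporter cDNA fragments indicates reporter mRNA levels in HepG2 cells exposed to chemicals for 24 h. Transient transfection with cis-regulated units; data fitted in both directions against DMSO.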

[6] = ATG_Ets_CIS: Attagene CIS-FACTORIAL HepG2 Assay for human Erythroblast Transformation Specific (ETS) (AID 2282941); settings: HepG2 ETS cis-reporter transcription, actives raise or lower the signal
Procedure, shortened: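 Steps: transfect HepG2 with multiple reporter units; treat compound 24 h; isolate RNA, DNase-treat, reverse-transcribe; PCR-amplify, label with 6-FAM, digest with HpaI; separate by capillary electrophoresis. Activity fitted both directions versus DMSO.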

[7] = ATG_FoxO_CIS: Attagene CIS-FACTORIAL HepG2 Assay for human Forkhead box O (FoxO) (AID 2282943); settings: HepG2 Attagene cis-reporter, FoxO element, mRNA; actives raise or lower the signal
Procedure, shortened: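 Read-out: fluorescence of 6-FAM-labelled reporter cDNA fragments resolved by capillary electrophoresis. Transiently transfected HepG2 cells were dosed for 24 h; activity fitted in both directions relative to DMSO controls.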

[8] = ATG_GATA_CIS: Attagene CIS-FACTORIAL HepG2 Assay for human GATA Binding Protein (AID 2282944); settings: HepG2 GATA cis-element reporter, Attagene multiplex mRNA; actives raise or lower the signal
Procedure, shortened: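 After transfecting HepG2 cells with multiple cis-regulated reporter units, chemicals are dosed for 24 h; isolated RNA undergoes RT-PCR and fluorescent labeling before capillary electrophoresis, with activity expressed against DMSO.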

[9] = ATG_GLI_CIS: Attagene CIS-FACTORIAL HepG2 Assay for human Zinc Finger Protein GLI1 (AID 2282945); settings: HepG2, Attagene cis-factorial reporter mRNA, GLI element; actives raise or lower the signal
Procedure, shortened: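 Transiently transfected HepG2 cells report endogenous transcription factor activity via cis-element-driven reporter units. After 24 h compound exposure, reporter mRNA was measured by RT-PCR with capillary electrophoresis; bidirectional fitting against DMSO baseline.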

[10] = target: Bile acid receptor (Homo sapiens) (UniProt Q96RI1); test: ATG_IR1_CIS: Attagene CIS-FACTORIAL HepG2 Assay for human Nuclear Receptor Subfamily 1 Group H Member 4 (NR1H4), IR1 submotif (AID 2282946); settings: IR1 reporter transcription, actives raise or lower the signal
Procedure, shortened: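 HepG2 cells transiently transfected with multiple cis-promoter-driven reporter units to measure endogenous transcription factor activity; 24 h exposure. Reporter mRNA read by RT-PCR, FAM labelling, HpaI digestion and capillary electrophoresis. Bidirectional fit versus DMSO.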

[11] = ATG_ISRE_CIS: Attagene CIS-FACTORIAL HepG2 Assay for human Interferon Regulatory Factor 1 (IRF1) binding to an Interferon-Stimulated Response Element (ISRE) (AID 2282948); settings: HepG2 ISRE cis-reporter (Attagene), mRNA transcription readout; actives raise or lower the signal
Procedure, shortened: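 Transfected HepG2 (multiple reporter transcription units, cis elements) dosed 24 h. RNA → oligo(dT) RT → PCR → 6-FAM primer extension → HpaI → CE. DMSO = negative control/baseline.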

[12] = ATG_M_32_CIS: Attagene CIS-FACTORIAL HepG2 Assay for M32 Transcription Factor (Internal Marker) (AID 2282949); settings: HepG2 Attagene cis-factorial M32 reporter, mRNA; actives raise or lower the signal;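 note: background control marker of the multiplexed CIS panel rather than a real target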
Procedure, shortened: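 Internal background marker read-out: RT-PCR/capillary electrophoresis fluorescence of reporter transcripts from transiently transfected HepG2 cells after 24 h chemical exposure. Activity fitted bidirectionally relative to DMSO negative control.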

[13] = ATG_M_06_CIS: Attagene CIS-FACTORIAL HepG2 Assay for M06 Transcription Factor (Internal Marker) (AID 2282950); settings: HepG2 Attagene CIS-FACTORIAL M06 internal marker reporter; actives raise or lower the signal
Procedure, shortened: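 HepG2 liver cells, 24 h exposure. Reporter transcripts from transfected cis-element constructs quantified by RT-PCR/capillary electrophoresis fluorescence. Bidirectional curve fit against DMSO.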

[14] = target: Hypoxia-inducible factor 1-alpha (Homo sapiens) (UniProt Q16665); test: ATG_HIF1a_CIS: Attagene CIS-FACTORIAL HepG2 Assay for human Hypoxia Inducible Factor 1 (HIF1A) (AID 2282951); settings: HepG2 Attagene cis-factorial HIF1a reporter transcription; actives raise or lower the signal
Procedure, shortened: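 Dosed 24 h, transfected HepG2 cells yielded total RNA whose reporter transcripts were RT-PCR-amplified and sized by capillary electrophoresis using fluorescent labelling; DMSO defined baseline, with gain and loss of signal both fitted.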

[15] = target: Hepatocyte nuclear factor 6 (Homo sapiens) (UniProt Q9UBC0); test: ATG_HNF6_CIS: Attagene CIS-FACTORIAL HepG2 Assay for human Hepatocyte Nuclear Factor 6 (HNF6) (AID 2282952); settings: HepG2 Attagene cis-factorial HNF6 reporter transcription; actives raise or lower the signal
Procedure, shortened: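 Multiplexed mRNA reporter assay in transfected HepG2; 24 h dosing; RT-PCR plus capillary electrophoresis fluorescence; DMSO-referenced bidirectional curve fitting.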

[16] = target: Heat shock factor protein 1 (Homo sapiens) (UniProt Q00613); test: ATG_HSE_CIS: Attagene CIS-FACTORIAL HepG2 Assay for human Heat Shock Transcription Factor 1 (HSE) (AID 2282953); settings: HepG2 HSE cis-reporter, Attagene RNA transcription; actives raise or lower the signal
Procedure, shortened: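 Endogenous transcription factor activity captured via cis-promoter reporter units transfected into HepG2; treatment lasted 24 h. Fluorescence intensity of reporter fragments analysed with bidirectional curve fitting, DMSO baseline.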

[17] = ATG_MRE_CIS: Attagene CIS-FACTORIAL HepG2 Assay for human Metal Responsive Element (MRE) (AID 2282954); settings: HepG2 MRE cis-reporter transcription, Attagene multiplex; actives raise or lower the signal
Procedure, shortened: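 Fluorescent reporter fragments separated by capillary electrophoresis give mRNA induction for the MRE unit after 24 h treatment of transfected HepG2 cells. Endogenous transcription-factor activity is read; DMSO serves as negative control and baseline.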

[18] = target: Hepatocyte nuclear factor 3-beta (Homo sapiens) (UniProt Q9Y261); test: ATG_FoxA2_CIS: Attagene CIS-FACTORIAL HepG2 Assay for human Forkhead box A2 (FOXA2) (AID 2282942); settings: HepG2 cis-reporter transcription factor activity, 24 h; actives raise or lower the signal
Procedure, shortened: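 Measured: reporter mRNA induction or loss in HepG2 transiently carrying multiple cis-regulated reporter units, 24 h after dosing. Quantified by RT-PCR plus capillary electrophoresis, normalised to DMSO.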

[19] = ATG_PBREM_CIS: Attagene CIS-FACTORIAL HepG2 Assay for human Phenobarbital-responsive Enhancer Module (PBREM) (AID 2282955); settings: HepG2 PBREM cis-reporter, Attagene multiplexed transcription; actives raise or lower the signal
Procedure, shortened: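 Transfected liver-derived HepG2 cells exposed 24 h; PBREM reporter transcript quantified via RT-PCR and capillary electrophoresis, with activity in either direction referenced to DMSO.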

[20] = ATG_GRE_CIS: Attagene CIS-FACTORIAL HepG2 Assay for human Glucocorticoid Response Elements (GRE) (AID 2282947); settings: HepG2 GRE cis-reporter, Attagene multiplex mRNA; actives raise or lower the signal
Procedure, shortened: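 Endogenous transcription factor activity is read through cis-element reporter constructs transiently transfected into HepG2 cells. After 24 h treatment, labelled RT-PCR products are resolved by capillary electrophoresis; DMSO sets baseline for bidirectional curve fitting.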

Measured: AC50

Chain of Heat shock factor protein 1 (Homo sapiens) (Q00613 whole entry, looked up, the tested form may be a part): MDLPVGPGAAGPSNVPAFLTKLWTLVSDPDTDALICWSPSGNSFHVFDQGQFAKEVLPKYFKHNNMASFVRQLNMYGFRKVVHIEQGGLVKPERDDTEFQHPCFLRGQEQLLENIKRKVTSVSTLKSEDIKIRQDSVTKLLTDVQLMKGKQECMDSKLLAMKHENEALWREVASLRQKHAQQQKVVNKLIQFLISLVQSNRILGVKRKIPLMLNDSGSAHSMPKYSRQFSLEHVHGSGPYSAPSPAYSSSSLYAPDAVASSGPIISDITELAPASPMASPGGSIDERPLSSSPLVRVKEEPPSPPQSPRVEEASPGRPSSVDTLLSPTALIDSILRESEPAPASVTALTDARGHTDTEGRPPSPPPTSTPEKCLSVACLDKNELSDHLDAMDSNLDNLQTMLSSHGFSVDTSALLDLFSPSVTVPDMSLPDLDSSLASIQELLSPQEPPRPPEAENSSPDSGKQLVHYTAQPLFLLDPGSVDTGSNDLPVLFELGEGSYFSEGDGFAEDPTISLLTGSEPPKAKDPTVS
Chain of Bile acid receptor (Homo sapiens) (Q96RI1 whole entry, looked up): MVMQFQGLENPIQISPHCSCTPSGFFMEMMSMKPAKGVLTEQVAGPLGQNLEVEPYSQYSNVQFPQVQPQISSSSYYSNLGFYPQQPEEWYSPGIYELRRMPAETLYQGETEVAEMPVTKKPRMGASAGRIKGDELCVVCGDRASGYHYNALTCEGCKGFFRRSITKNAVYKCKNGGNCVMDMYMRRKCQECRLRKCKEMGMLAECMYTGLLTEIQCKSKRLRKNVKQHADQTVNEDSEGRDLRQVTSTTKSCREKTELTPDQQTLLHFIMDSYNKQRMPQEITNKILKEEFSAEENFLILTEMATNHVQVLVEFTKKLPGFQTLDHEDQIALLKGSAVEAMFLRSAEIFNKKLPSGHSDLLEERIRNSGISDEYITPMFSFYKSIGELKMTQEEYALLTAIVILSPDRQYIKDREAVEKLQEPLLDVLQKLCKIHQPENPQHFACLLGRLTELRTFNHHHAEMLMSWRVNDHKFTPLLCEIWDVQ
Chain of Hepatocyte nuclear factor 3-beta (Homo sapiens) (Q9Y261 whole entry, looked up): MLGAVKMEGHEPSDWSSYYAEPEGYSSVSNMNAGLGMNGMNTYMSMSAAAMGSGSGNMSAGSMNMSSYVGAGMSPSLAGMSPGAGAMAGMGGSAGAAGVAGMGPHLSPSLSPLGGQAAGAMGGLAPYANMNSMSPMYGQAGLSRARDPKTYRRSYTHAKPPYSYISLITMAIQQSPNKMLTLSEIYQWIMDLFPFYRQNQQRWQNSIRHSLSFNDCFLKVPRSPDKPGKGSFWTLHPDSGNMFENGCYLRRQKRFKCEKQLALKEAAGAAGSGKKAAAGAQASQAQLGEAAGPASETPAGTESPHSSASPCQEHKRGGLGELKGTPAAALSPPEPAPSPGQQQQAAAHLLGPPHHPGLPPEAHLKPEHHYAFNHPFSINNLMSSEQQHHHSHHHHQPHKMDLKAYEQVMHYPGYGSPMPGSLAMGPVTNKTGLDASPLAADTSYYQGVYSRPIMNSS
Chain of Hepatocyte nuclear factor 6 (Homo sapiens) (Q9UBC0 whole entry, looked up): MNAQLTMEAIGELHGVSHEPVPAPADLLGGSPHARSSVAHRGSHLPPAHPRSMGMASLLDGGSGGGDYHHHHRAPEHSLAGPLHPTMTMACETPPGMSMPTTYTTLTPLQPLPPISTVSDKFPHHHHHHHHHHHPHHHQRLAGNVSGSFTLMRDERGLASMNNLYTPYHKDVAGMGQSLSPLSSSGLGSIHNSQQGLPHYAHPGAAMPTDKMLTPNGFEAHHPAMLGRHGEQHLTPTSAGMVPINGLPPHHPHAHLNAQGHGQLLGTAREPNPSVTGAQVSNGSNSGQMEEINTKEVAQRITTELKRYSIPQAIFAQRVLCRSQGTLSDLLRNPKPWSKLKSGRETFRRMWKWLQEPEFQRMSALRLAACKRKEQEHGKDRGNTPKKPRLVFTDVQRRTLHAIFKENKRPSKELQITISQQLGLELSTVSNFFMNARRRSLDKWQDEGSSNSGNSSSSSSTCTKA
Chain of Hypoxia-inducible factor 1-alpha (Homo sapiens) (Q16665 whole entry, looked up): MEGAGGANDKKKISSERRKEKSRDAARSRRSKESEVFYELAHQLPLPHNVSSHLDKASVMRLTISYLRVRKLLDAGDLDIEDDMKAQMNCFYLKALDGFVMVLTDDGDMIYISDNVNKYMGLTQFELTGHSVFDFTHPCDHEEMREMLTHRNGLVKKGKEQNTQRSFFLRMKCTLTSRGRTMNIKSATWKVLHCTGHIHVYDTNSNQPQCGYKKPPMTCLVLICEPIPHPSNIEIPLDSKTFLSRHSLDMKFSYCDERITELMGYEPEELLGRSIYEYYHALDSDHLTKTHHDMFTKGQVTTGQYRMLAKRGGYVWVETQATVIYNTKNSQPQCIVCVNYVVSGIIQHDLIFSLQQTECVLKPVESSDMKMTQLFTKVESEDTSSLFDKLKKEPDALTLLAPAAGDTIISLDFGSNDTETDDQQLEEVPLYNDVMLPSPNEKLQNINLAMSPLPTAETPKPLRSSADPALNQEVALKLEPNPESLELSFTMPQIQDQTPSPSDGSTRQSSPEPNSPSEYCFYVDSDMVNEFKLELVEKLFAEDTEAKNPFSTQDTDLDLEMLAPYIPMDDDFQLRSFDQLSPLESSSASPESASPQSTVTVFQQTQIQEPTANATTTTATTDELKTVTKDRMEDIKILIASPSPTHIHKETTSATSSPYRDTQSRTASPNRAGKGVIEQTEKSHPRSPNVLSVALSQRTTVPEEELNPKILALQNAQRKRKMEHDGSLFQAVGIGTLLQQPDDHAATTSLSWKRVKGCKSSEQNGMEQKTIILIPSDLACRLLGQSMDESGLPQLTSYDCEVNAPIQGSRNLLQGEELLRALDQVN

COc1cc(C)ccc1C(C)C
not listed: [18] | [19] | [20]
inactive: all other assays above

C=CCCCCCCCCC(=O)OCCCC
not listed: [6] | [16] | [20]
inactive: all other assays above

CCC(C)OC(=O)c1ccc(O)cc1 (centres undefined)
active: [5] 868 nM
not listed: [6] | [10]
inactive: all other assays above

OCCCS
not listed: [6] | [11] | [13] | [17]
inactive: all other assays above

OCCc1ccncc1
not listed: [18] | [19]
inactive: all other assays above

N#CCc1ccc(Cl)cc1Cl
not listed: [10] | [15] | [20]
inactive: all other assays above

CCCCC(CC)CCC(CC(C)C)OS(=O)(=O)O (centres undefined)
not listed: [18] | [20]
inactive: all other assays above

O=CC1CC1
not listed: [15] | [18]
inactive: all other assays above
